This is a sample that favours compounds with a hit; in the whole collection about 3.7% have one here.
MazF activator: activators of E. coli MazEF toxin-antitoxin RNase. FAM/BHQ RNA-DNA oligo cleavage fluorescence, 5 h. actives 0.32% (n = 350,000). activation, % at 20 µM; in the data active means activation above about 50%
Target sequence (P0AE70 whole entry, looked up): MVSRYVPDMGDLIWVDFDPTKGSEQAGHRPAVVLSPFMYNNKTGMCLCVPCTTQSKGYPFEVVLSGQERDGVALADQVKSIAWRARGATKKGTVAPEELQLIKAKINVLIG
BoNT-F LC inh: BoNT F light chain protease inhibition; actives 0.22% (n = 360,000); inhibition, % at 10 µM; Multiplex microsphere protease cleavage assay, flow cytometry; in the data active means inhibition above about 35%, passing the limit was not always enough; inconclusive means no clear call, values can overlap the other calls; further: plate controls were buffer without enzyme for full effect and enzyme alone for no effect
Autofluor counter: flagged as autofluorescent in microsphere protease counterscreen; compound autofluorescence counterscreen, microsphere flow cytometry; active compounds read high; fluorescence intensity (no concentration beside the values); actives 3.1% (n = 360,000); AID 624483; in the data active means fluorescence intensity above about 16000; inconclusive means no clear call, values can overlap the other calls
BoNT A protease: BoNT A light chain protease inhibition | multiplex microsphere protease substrate cleavage, flow cytometry | inhibition, % at 10 µM | actives 0.17% (n = 360,000) | AID 588499; further: plate controls were buffer without enzyme for full effect and enzyme alone for no effect
Anthrax LF prot: inhibitors of Bacillus anthracis lethal factor protease; P15917; AID 588501; inhibition, % at 10 µM; actives 0.12% (n = 360,000); multiplex microsphere protease cleavage assay, LF; further: plate controls were buffer without enzyme for full effect and enzyme alone for no effect
Starred values were filed as active, the others as inactive; ? = inconclusive; . = not tested or not shown. Unless noted, no stated cut-off is given here; in the data, active means inhibition above about 30%; inconclusive means no clear call, values can overlap the other calls; inactive means below that.

SMILES | MazF activator | BoNT-F LC inh | Autofluor counter | BoNT A protease | Anthrax LF prot
CC(=O)Nc1cncc(-c2ccccc2F)n1 | . | 0.1 | 3423 | -0.1 | 0.3
CC(C)c1ccc[n+](-c2nc([O-])sc2C=O)c1 | -3.5 | -11.9 | 4468 | -0.5 | -16.9
O=C(NC(c1ccc(Cl)cc1)c1cnccn1)C1CCN(CCCc2ccccc2)CC1 (stereo unspecified) | . | -5.8 | 3423 | -0.1 | -4.1
COc1ccc(CCN2C(=O)CC(Sc3ncccc3C(=O)O)C2=O)cc1OC (stereo unspecified) | 1.7 | 1.0 | 23415* | -0.3 | 1.5
O=C(NCc1nc2ccccc2[nH]1)c1cccc(S(=O)(=O)N2CCOCC2)c1 | -0.5 | -1.3 | 22223* | 0.4 | 0.9
COc1ccc(CCn2c(=S)[nH]c3cc(C(=O)NCc4ccco4)ccc3c2=O)cc1OC | 5.4 | -1.5 | 20732* | -3.6 | 0.9
CCCN1C(=O)CC(c2ccco2)Sc2ccccc21 (stereo unspecified) | -11.8 | 2.4 | 9884 | -0.8 | -2.3
CCC1Oc2ccccc2N(CC(=O)NCCc2ccc(OC)c(OC)c2)C1=O (stereo unspecified) | 3.5 | 3.3 | 4155 | -0.5 | -1.3
C=CCn1c(COc2ccccc2-c2ccccc2)nnc1SCC(=O)NC(=O)NCc1ccco1 | -15.8 | -5.7 | 21241* | -3.9 | -2.4
O=C(NCCNC1CCCCC1)c1ccco1 | 3.7 | -4.4 | 3614 | -0.4 | 0.7
Cc1nn(Cc2ccc(Cl)c(Cl)c2)c(C)c1NC(=O)c1cc(-c2ccc3c(c2)OCO3)on1 | -22.2 | 9.4 | 19313* | ? | -18.9
CCN(CC)S(=O)(=O)c1ccc(Cl)c(NC(=O)c2cc(Cl)ccc2Cl)c1 | 54.0* | -2.8 | 2329 | -0.4 | -2.3
O=S(=O)(c1cccc2nsnc12)N1CCOCC1 | 1.3 | 2.4 | 2883 | 0.1 | -0.9
CCOc1ccc(NC(=O)CSc2nc3ccsc3c(=O)n2CCCCCC(=O)O)cc1 | -2.0 | -7.8 | 3812 | 0.3 | 1.1
COc1ccc(OC)c2c(C)cc(N3CCCN(C)CC3)nc12 | -16.3 | -7.2 | 21960* | -4.8 | -1.1
O=C(Nc1ccccc1)N1CCSc2ccccc21 | -1.8 | 0.6 | 2541 | 0.2 | -0.9
O=C(Cc1ccc(F)cc1)c1ccc(O)cc1O | 0.5 | 1.0 | 19761* | 1.1 | -1.1
Cc1cc(C2C(C#N)=C(N)Oc3n[nH]c(C)c32)c(C)s1 (stereo unspecified) | 2.2 | 8.6 | 2163 | 0.1 | 3.2
c1ccc(CNc2ncnc3c2oc2ccccc23)nc1 | 0.0 | -0.9 | 22122* | ? | -3.6
NC(=O)c1ccc(NC(=O)CSc2nnc(-c3ccc4c(c3)OCO4)o2)cc1 | -8.6 | -5.8 | 3974 | -0.5 | -4.0
CCC(=O)OCc1c(C(F)(F)F)nn(C)c1Sc1ccc(F)cc1 | 1.5 | -3.9 | 8845 | 0.5 | -9.9
Cc1c(NC(=O)c2cc(=O)[nH]c3ccccc23)c(=O)n(-c2ccccc2)n1C | 7.0 | -5.3 | 17099* | -2.7 | -0.4
Cn1c(/C=C/c2ccccc2[N+](=O)[O-])nc2ccccc2c1=O | 232.7* | 8.4 | 3076 | 2.1 | 2.2
COc1ccccc1-n1cnc2cc(NCc3cccs3)ccc21 | -1.7 | 3.8 | 2305 | 0.8 | -7.9
COc1ccc(NC(=O)C2(C)Cc3c(-c4ccc5c(c4)OCO5)ccnc3O2)cn1 (stereo unspecified) | . | 4.4 | 3436 | 0.0 | 6.2
SMILES | MazF activator | BoNT-F LC inh | Autofluor counter | BoNT A protease | Anthrax LF prot
Cc1ccccc1CNC(=O)c1ccc2sc([C@H]3C[C@H](O)[C@@H](CO)O3)nc2c1 | . | -2.1 | 3714 | -0.1 | -3.9
C=CCNC(=S)NNC(=O)Cn1c(-c2ccccc2)cc(=O)n2ncnc12 | 1.4 | ? | 3880 | -3.3 | 32.0*
COCCCN(CC(=O)Nc1ccc(F)cc1)S(=O)(=O)c1cccs1 | 3.2 | -4.3 | 2950 | 0.3 | -13.0
O=C(Cn1nc(-c2ccccc2)ccc1=O)NCCN1CCN(c2cccc(Cl)c2)CC1 | 2.6 | -5.5 | 21385* | -2.0 | -3.1
COc1cc(C(C)=O)ccc1Oc1ncnc2c1cnn2-c1ccccc1 | 60.2* | -2.5 | 6911 | -0.6 | -0.1
Cc1ccc(NC(=S)N2CCN(C(=O)C3CCCO3)CC2)c(C)c1 (stereo unspecified) | 3.9 | 0.9 | 22658* | ? | 0.2
Cc1cccc(NC(=O)CN2CCC(C(=O)c3ccc4c(c3)OCCO4)CC2)c1 | 5.2 | -8.4 | 3710 | 0.2 | 7.2
CCc1nnc(NC(=O)c2ccc(COc3ccc(C)cc3)o2)s1 | -7.4 | -1.3 | 23447* | -0.9 | 0.8
CC(=O)Oc1ccc2oc3c(c2c1)C(=O)CCC3 | 7.1 | -3.7 | 23365* | -1.6 | -1.2
CCCCNC(=O)C1(C)CCN1C(=O)c1cc2ccccc2s1 (stereo unspecified) | . | 1.2 | 2893 | 0.2 | -4.5
Nc1nnc(SCC(=O)Nc2ccc3c(c2)OCCO3)s1 | 4.6 | -4.1 | 17217* | -1.9 | -13.8
CCOc1ccc(Cc2nnc(SCC(N)=O)n2C)cc1 | -4.2 | -3.8 | 21499* | -2.4 | 0.3
CCOC(=O)C1=CCC(c2ccccc2)N(S(=O)(=O)c2ccccc2C)C1 (stereo unspecified) | . | -10.2 | 6155 | -1.4 | -2.5
CCC1Oc2ccccc2N(CC(=O)Nc2ccccc2OC)C1=O (stereo unspecified) | 2.8 | 5.2 | 22225* | ? | -1.3
O=[N+]([O-])c1nccn1CCCCCCCCCCCN1CCOCC1 | . | 0.4 | 5701 | -0.3 | -7.2
c1ccc(-c2nnc3sc(CN4CCC5(CC4)OCCO5)cn23)cc1 | 5.0 | -0.6 | 20544* | -1.1 | 0.4
NC(=Nc1ccccc1)N(c1ccccc1)c1ccccc1 | 8.3 | -5.7 | 2833 | -0.7 | -8.0
CC(C)N1CCOC1c1ccccc1 (stereo unspecified) | -1.3 | -8.4 | 3101 | -1.0 | -2.3
Cc1csc(C)[n+]1CC(=O)c1ccccc1 | -24.1 | 48.5* | 3957 | -0.9 | 8.3
CC1(C)CC(=O)C=C(Nc2cc(-c3ccccc3)[nH]n2)C1 | 1.2 | 6.2 | 21249* | 3.5 | -1.4
Cc1ccc(NC(=O)N2CCCC2C(=O)NCCC2=CCCCC2)cc1 (stereo unspecified) | -0.3 | 5.7 | 18611* | ? | -9.5
Cc1ccc(NC(=O)CSc2nnc(-c3cnccn3)n2Cc2ccco2)cc1 | 4.2 | -5.9 | 17381* | -2.7 | -5.1
CC[C@]12C(=O)N(C)C[C@H]([C@@H]3C(=O)N(Cc4ccccc4)C(=O)[C@@H]31)N2C(=O)c1ccc(C(F)(F)F)cc1 | -1.4 | . | . | . | .
Cc1cc(NC(=O)CN2CCN(S(=O)(=O)c3ccc(Cl)cc3)CC2)no1 | -2.7 | -1.1 | 19724* | -0.2 | -0.3
Cc1ccccc1OCCCN1CCOCC1 | -3.4 | -20.7 | 3547 | -2.8 | 11.6
COc1ccccc1OCC(=O)N/N=C1/SCC(=O)N1Cc1ccccc1 | 0.7 | 2.4 | 22284* | 2.3 | -1.2
CCn1nc(NC(=O)c2ccncc2)c2cc3ccc(C)cc3nc21 | -4.2 | -3.4 | 20719* | -2.6 | 0.9

Screens from PubChem BioAssay.
